# Measured values: PubChem BioAssay AID1159580 (chemical genetic matrix, 2015)
# Out of some 5,500 compounds screened, about 2,000 (36%) were called active. Another 18% or so got no clear call; they are omitted. The list shows a part of the results. Unmarked numbers belong to inactive results. Rule as the data show it: active = normalized growth mostly below about 0.91 (no sharp cut-off); inconclusive = no clear call, values can overlap the other calls; inactive = mostly above about 0.92.
# Test: chemical genetic growth profiling, strain panel (AID 1159580);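 also: tested at 20 µM; growth read once vehicle control cultures reached saturation at 30 °C; 1 = growth at the plate median or of vehicle wells; lower values mean less growth of the strain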
# Conditions: growth OD
structure (smiles),measurement,setting,value
Nc1cc(-c2ccncc2)c[nH]c1=O,normalized growth,"S. cerevisiae deletion strains, locus YJR043C, strain POL32, stronger effect = lower value",0.89
same,normalized growth,"S. cerevisiae deletion strains, locus YJR066W, strain TOR1, stronger effect = lower value",0.973
same,normalized growth,"S. cerevisiae deletion strains, locus YJR075W, strain HOC1, stronger effect = lower value",0.942
same,normalized growth,"S. cerevisiae deletion strains, locus YKL009W, strain mrt4, stronger effect = lower value",0.977
same,normalized growth,"S. cerevisiae deletion strains, locus YKL068W, stronger effect = lower value",0.977
same,normalized growth,"S. cerevisiae deletion strains, locus YKL085W, strain MDH1 (second series), stronger effect = lower value",0.989
same,normalized growth,"S. cerevisiae deletion strains, locus YKL085W, strain MDH1, stronger effect = lower value",0.989
same,normalized growth,"S. cerevisiae deletion strains, locus YKL160W, strain elf1, stronger effect = lower value",0.689 (active)
same,normalized growth,"S. cerevisiae deletion strains, locus YKL190W, strain CNB1, stronger effect = lower value",0.974
same,normalized growth,"S. cerevisiae deletion strains, locus YKR001C, strain vps1, stronger effect = lower value",0.765 (active)
same,normalized growth,"S. cerevisiae deletion strains, locus YKR026C, strain gcn3, stronger effect = lower value",0.947
same,normalized growth,"S. cerevisiae deletion strains, locus YKR091W, strain srl3, stronger effect = lower value",0.976
same,normalized growth,"S. cerevisiae deletion strains, locus YLL001W, strain dnm1, stronger effect = lower value",0.687 (active)
same,normalized growth,"S. cerevisiae deletion strains, locus YLL026W, stronger effect = lower value",0.826 (active)
same,normalized growth,"S. cerevisiae deletion strains, locus YLL041C, strain sdh2, stronger effect = lower value",0.933
same,normalized growth,"S. cerevisiae deletion strains, locus YLR027C, strain aat2, stronger effect = lower value",0.831 (active)
same,normalized growth,"S. cerevisiae deletion strains, locus YLR039C, strain RIC1, stronger effect = lower value",0.981
same,normalized growth,"S. cerevisiae deletion strains, locus YLR058C, strain SHM2, stronger effect = lower value",0.975
same,normalized growth,"S. cerevisiae deletion strains, locus YLR102C, strain apc9, stronger effect = lower value",0.983
same,normalized growth,"S. cerevisiae deletion strains, locus YLR113W, strain HOG1, stronger effect = lower value",1.02
same,normalized growth,"S. cerevisiae deletion strains, locus YLR221C, strain rsa3, stronger effect = lower value",0.778 (active)
same,normalized growth,"S. cerevisiae deletion strains, locus YLR258W, strain gsy2, stronger effect = lower value",0.673 (active)
same,normalized growth,"S. cerevisiae deletion strains, locus YLR262C, strain YPT6 (second series), stronger effect = lower value",1.01
same,normalized growth,"S. cerevisiae deletion strains, locus YLR262C, strain YPT6, stronger effect = lower value",0.978
same,normalized growth,"S. cerevisiae deletion strains, locus YLR268W, strain sec22, stronger effect = lower value",0.908
same,normalized growth,"S. cerevisiae deletion strains, locus YLR320W, strain mms22, stronger effect = lower value",0.273 (active)
same,normalized growth,"S. cerevisiae deletion strains, locus YLR330W, strain CHS5, stronger effect = lower value",0.878 (active)
same,normalized growth,"S. cerevisiae deletion strains, locus YLR342W, strain FKS1 (second series), stronger effect = lower value",0.87
same,normalized growth,"S. cerevisiae deletion strains, locus YLR342W, strain FKS1, stronger effect = lower value",0.952
same,normalized growth,"S. cerevisiae deletion strains, locus YLR357W, strain rsc2, stronger effect = lower value",0.972
same,normalized growth,"S. cerevisiae deletion strains, locus YLR370C, strain arc18, stronger effect = lower value",0.514 (active)
same,normalized growth,"S. cerevisiae deletion strains, locus YLR384C, strain iki3, stronger effect = lower value",0.966
same,normalized growth,"S. cerevisiae deletion strains, locus YLR418C, strain cdc73, stronger effect = lower value",0.882
same,normalized growth,"S. cerevisiae deletion strains, locus YML016C, strain PPZ1, stronger effect = lower value",0.899 (active)
same,normalized growth,"S. cerevisiae deletion strains, locus YML032C, strain rad52, stronger effect = lower value",0.986
same,normalized growth,"S. cerevisiae deletion strains, locus YML120C, strain ndi1, stronger effect = lower value",0.979
same,normalized growth,"S. cerevisiae deletion strains, locus YML124C, strain tub3, stronger effect = lower value",0.971
same,normalized growth,"S. cerevisiae deletion strains, locus YMR058W, strain fet3, stronger effect = lower value",0.871 (active)
same,normalized growth,"S. cerevisiae deletion strains, locus YMR078C, strain ctf18, stronger effect = lower value",0.949
same,normalized growth,"S. cerevisiae deletion strains, locus YMR125W, strain sto1, stronger effect = lower value",0.955
same,normalized growth,"S. cerevisiae deletion strains, locus YMR129W, stronger effect = lower value",0.955
same,normalized growth,"S. cerevisiae deletion strains, locus YMR205C, strain PFK2, stronger effect = lower value",0.559 (active)
same,normalized growth,"S. cerevisiae deletion strains, locus YMR223W, strain ubp8, stronger effect = lower value",0.848 (active)
same,normalized growth,"S. cerevisiae deletion strains, locus YMR231W, strain pep5, stronger effect = lower value",0.965
same,normalized growth,"S. cerevisiae deletion strains, locus YMR263W, strain SAP30, stronger effect = lower value",0.977
same,normalized growth,"S. cerevisiae deletion strains, locus YMR307W, strain GAS1, stronger effect = lower value",0.937
same,normalized growth,"S. cerevisiae deletion strains, locus YNL067W, strain RPL9B, stronger effect = lower value",0.888
same,normalized growth,"S. cerevisiae deletion strains, locus YNL071W, strain lat1, stronger effect = lower value",0.39 (active)
same,normalized growth,"S. cerevisiae deletion strains, locus YNL183C, strain NPR1, stronger effect = lower value",0.977
same,normalized growth,"S. cerevisiae deletion strains, locus YNL209W, strain ssb2, stronger effect = lower value",0.914 (active)
same,normalized growth,"S. cerevisiae deletion strains, locus YNL233W, strain BNI4, stronger effect = lower value",0.82 (active)
same,normalized growth,"S. cerevisiae deletion strains, locus YNL248C, strain rpa49, stronger effect = lower value",0.517 (active)
same,normalized growth,"S. cerevisiae deletion strains, locus YNL250W, strain rad50, stronger effect = lower value",0.963
same,normalized growth,"S. cerevisiae deletion strains, locus YNL271C, strain bni1, stronger effect = lower value",0.989
same,normalized growth,"S. cerevisiae deletion strains, locus YNL298W, strain CLA4, stronger effect = lower value",0.988
same,normalized growth,"S. cerevisiae deletion strains, locus YNL307C, strain MCK1, stronger effect = lower value",0.163 (active)
same,normalized growth,"S. cerevisiae deletion strains, locus YNL322C, strain KRE1 (second series), stronger effect = lower value",0.907
same,normalized growth,"S. cerevisiae deletion strains, locus YNR049C, strain mso1, stronger effect = lower value",0.889 (active)
same,normalized growth,"S. cerevisiae deletion strains, locus YNR052C, strain pop2, stronger effect = lower value",0.994
same,normalized growth,"S. cerevisiae deletion strains, locus YOL006C, strain TOP1, stronger effect = lower value",0.573
same,normalized growth,"S. cerevisiae deletion strains, locus YOL012C, strain htz1",0.865
same,normalized growth,"S. cerevisiae deletion strains, locus YOL147C, strain pex11, stronger effect = lower value",0.979
same,normalized growth,"S. cerevisiae deletion strains, locus YOR001W, strain rrp6, stronger effect = lower value",0.967
same,normalized growth,"S. cerevisiae deletion strains, locus YOR061W, strain CKA2, stronger effect = lower value",0.887 (active)
same,normalized growth,"S. cerevisiae deletion strains, locus YOR069W, strain VPS5, stronger effect = lower value",0.967
same,normalized growth,"S. cerevisiae deletion strains, locus YOR070C, strain gyp1, stronger effect = lower value",0.814 (active)
same,normalized growth,"S. cerevisiae deletion strains, locus YOR080W, strain dia2, stronger effect = lower value",0.965
same,normalized growth,"S. cerevisiae deletion strains, locus YOR083W, strain WHI5, stronger effect = lower value",0.858 (active)
same,normalized growth,"S. cerevisiae deletion strains, locus YOR106W, strain vam3, stronger effect = lower value",0.587 (active)
same,normalized growth,"S. cerevisiae deletion strains, locus YOR136W, strain idh2, stronger effect = lower value",0.899 (active)
same,normalized growth,"S. cerevisiae deletion strains, locus YOR144C, strain elg1, stronger effect = lower value",0.986
same,normalized growth,"S. cerevisiae deletion strains, locus YOR184W, strain ser1, stronger effect = lower value",0.893
same,normalized growth,"S. cerevisiae deletion strains, locus YOR231W, strain MKK1, stronger effect = lower value",1.01
same,normalized growth,"S. cerevisiae deletion strains, locus YOR265W, strain rbl2, stronger effect = lower value",0.768 (active)
same,normalized growth,"S. cerevisiae deletion strains, locus YOR270C, strain vph1, stronger effect = lower value",0.451 (active)
same,normalized growth,"S. cerevisiae deletion strains, locus YOR290C, strain snf2, stronger effect = lower value",0.91
same,normalized growth,"S. cerevisiae deletion strains, locus YOR316C, strain cot1, stronger effect = lower value",0.98
same,normalized growth,"S. cerevisiae deletion strains, locus YPL051W, strain arl3, stronger effect = lower value",0.792 (active)
same,normalized growth,"S. cerevisiae deletion strains, locus YPL078C, strain atp4, stronger effect = lower value",0.973
same,normalized growth,"S. cerevisiae deletion strains, locus YPL106C, strain sse1, stronger effect = lower value",0.555 (active)
same,normalized growth,"S. cerevisiae deletion strains, locus YPL240C, strain hsp82, stronger effect = lower value",0.839 (active)
same,normalized growth,"S. cerevisiae deletion strains, locus YPL241C, strain CIN2, stronger effect = lower value",0.993
same,normalized growth,"S. cerevisiae deletion strains, locus YPL256C, strain CLN2, stronger effect = lower value",1.08
same,normalized growth,"S. cerevisiae deletion strains, locus YPR119W, strain clb2, stronger effect = lower value",0.987
same,normalized growth,"S. cerevisiae deletion strains, locus YPR141C, strain kar3, stronger effect = lower value",0.972
same,normalized growth,"S. cerevisiae deletion strains, locus YPR163C, strain tif3, stronger effect = lower value",0.603 (active)
same,normalized growth,"S. cerevisiae deletion strains, locus YPR167C, strain met16, stronger effect = lower value",0.928
same,normalized growth,"S. cerevisiae deletion strains, strain wtn01, stronger effect = lower value",0.848 (active)
same,normalized growth,"S. cerevisiae strains, strain wild type, stronger effect = lower value",0.958
